# Hits are enriched below; roughly 1.4% of the tested compounds scored in any of these assays.
# AMA1 RON2 block = disrupts binding of P. falciparum AMA1 to RON2 | AlphaScreen AMA1-biotinylated RON2 peptide binding | Potency, µM (highest dose often 58.2 µM), usual class: inhibitors | hit rate 0.2% among 360,000 | AID 720542; note: nearly all actives have a fitted effect of over 45% in size
#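 AMA1 (3D7) with his tag at 25 nM final met compounds first, then biotinylated RON2 peptide at 25 nM; detection used donor plus acceptor beads, 10 µg/mL apiece, read by AlphaScreen after 30 min at room temperature.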
# SARS PLP yeast = blocks SARS-CoV papain-like protease in a yeast assay | hit rate 0.19% among 330,000 | Potency, µM (highest dose often 32.9 µM), usual class: activators | S. cerevisiae expressing SARS-CoV PLpro, growth rescue | AID 485353; calls by dose curve; note: nearly all actives have a fitted effect of over 55% in size
# Vaccinia mCherry = inhibitors of vaccinia virus infection (mCherry reporter signal); hit rate 0.63% among 310,000; Potency, µM (series often up to 36.5 µM), hits mostly inhibitors; Vaccinia virus mCherry reporter infection, fluorescence; calls by dose curve; tested in A549 cells; note: nearly all actives have a fitted effect of over 35% in size
# Vaccinia Venus = vaccinia inhibition (Venus reporter). Vaccinia virus Venus reporter expression, fluorescence. hit rate 0.46% among 330,000. AID 720580. Potency, µM (series often up to 36.5 µM), usual class: inhibitors; calls by dose curve; tested in A549 cells; note: nearly all actives have a fitted effect of over 30% in size
# AmpC inh detg = blocks E. coli AmpC beta-lactamase in detergent assay. AmpC hydrolysis of nitrocefin, absorbance 480 nm, 0.01% Triton. Potency, µM (top dose mostly 114 µM), most hits filed as inhibitors. hit rate 0.041% among 370,000; note: nearly all actives have a fitted effect of over 25% in size
# Target sequence (P00811 whole entry, looked up): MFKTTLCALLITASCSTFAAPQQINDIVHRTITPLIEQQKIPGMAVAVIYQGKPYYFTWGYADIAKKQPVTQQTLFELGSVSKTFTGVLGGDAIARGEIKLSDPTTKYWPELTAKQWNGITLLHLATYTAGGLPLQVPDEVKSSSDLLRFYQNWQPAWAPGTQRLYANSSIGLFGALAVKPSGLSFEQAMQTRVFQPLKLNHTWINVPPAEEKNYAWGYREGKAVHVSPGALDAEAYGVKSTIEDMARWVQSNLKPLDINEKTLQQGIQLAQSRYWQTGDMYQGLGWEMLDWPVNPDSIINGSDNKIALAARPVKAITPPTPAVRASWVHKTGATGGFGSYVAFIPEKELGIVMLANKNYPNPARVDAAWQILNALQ
#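 20 mM phosphate pH 7.0 + 0.01% (detergent screen) or 0.0001% Triton X-100; 5.3 nM AmpC reagent; cpd preinc 15 min RT; nitrocefin (800 uM stock) to start; A480 q20 s × 4 min; Activity was normalised to no-enzyme and no-compound control wells.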
# AmpC no deterg = inhibitors of E. coli AmpC beta-lactamase without detergent | AmpC nitrocefin hydrolysis, absorbance 480 nm, 0.0001% Triton | Potency, µM (doses to about 57.1 µM), hits mostly inhibitors | hit rate 0.52% among 330,000 | AID 485341; note: nearly all actives have a fitted effect of over 20% in size
#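 AmpC (5.3 nM in the dispensed reagent) in 20 mM phosphate pH 7.0 with 0.01% (detergent screen) or 0.0001% Triton X-100 was preincubated with compounds for 15 min at room temperature. Nitrocefin was then added from an 800 uM solution, and hydrolysis was followed at 480 nm.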
# Numbers stand for hits; n = inactive; u = inconclusive; x = not tested or not shown; [ ] = dose if it differs, or a comment. Unless noted, calls come from the whole dose curve; as a rule, active = well fitted curve in the direction sought with a large enough effect; inconclusive = small, poorly fitted or top-dose-only effect, or another doubt; inactive = no such curve, though single readings can be large; an effect the other way counts as inactive or inconclusive.
SMILES,AMA1 RON2 block,SARS PLP yeast,Vaccinia mCherry,Vaccinia Venus,AmpC inh detg,AmpC no deterg
O=C(CN1C(=O)CCc2cc(Br)ccc21)Nc1ccc(OC(F)(F)F)cc1,x,x,n,n,n,x
COCc1c(C(=O)N2CCN(c3ccccc3O)CC2)cnn1-c1nccc(-c2cccs2)n1,x,x,n,n,x,x
CN(C)C(=S)SSC(=S)N(C)C,n,n,n,n,79µM,u
CCOC(=O)c1ccc2c(c1)N(Cc1ccc(F)cc1Cl)C(=O)c1ccccc1S2(=O)=O,x,x,n,n,n,x
Cc1ccc(NC(=S)NC(=O)C2CCCC2)cc1C,n,n,n,n,n,3.2µM
CCc1ccccc1N(CC)C(=O)Cn1nc(Cc2ccncc2)c2ccccc2c1=O,x,x,n,n,n,x
Cc1nnc(N2CCCC(C(=O)Nc3cccc(C(F)(F)F)c3)C2)c2nn(-c3ccccc3)c(C)c12 (stereo not drawn),x,x,n,n,n,x
CCC(C)Cn1cnc2c(Sc3c([N+](=O)[O-])ncn3C)nc(N)nc21 (stereo not drawn),n,x,16µM,u,x,x
Fc1ccc(NCc2ccccc2-c2nnc(-c3ccccc3Cl)o2)cc1Cl,x,x,n,n,n,x
C[C@H]1[C@H](NC(=O)C(=NOC(C)(C)C(=O)O)c2csc(N)n2)C(=O)N1S(=O)(=O)O,n,x,n,n,4µM,5µM
OC[C@H]1O[C@@H](n2cnc3c(NCc4ccco4)ncnc32)[C@H](O)[C@@H]1O,n,x,10µM,u,x,x
O=C(O)c1ccc(N=Nc2c(O)ccc3ncccc23)cc1,6.3µM,n,n,u,n,n
CCCc1c(C(=O)N/N=C(\C)c2ccccn2)nnn1-c1nonc1N,n,x,0.89µM,u,x,x
Cc1ccccc1N1C(=O)/C(=C/c2ccco2)C(=O)NC1=S,x,n,x,x,45µM,7.1µM
Nc1nc(F)nc2c1ncn2[C@@H]1O[C@H](CO)[C@@H](O)[C@H]1O,n,x,1µM,1.1µM,x,x
COc1ccc(S[C@@H]2C[C@@H](C(=O)Nc3ccc4nccnc4c3)N(C3Cc4ccccc4C3)C2)cc1,x,x,n,n,x,x
COc1ccc(NS(=O)(=O)c2cccc(-c3n[nH]c(=S)n3Cc3ccccc3)c2)cc1,n,n,n,n,u,13µM
Cc1cc(CNC(=O)c2cnn(-c3nccc(-c4ccc5c(c4)OCO5)n3)c2C2CC2)on1,x,x,n,n,x,x
COc1ccc(NS(=O)(=O)c2ccc(-c3n[nH]c(=S)n3Cc3ccccc3)cc2)cc1,n,n,x,x,n,7.9µM
O=C(N/N=C(\Cc1ncc[nH]1)c1ccccc1)c1cccnc1,n,n,11µM,u,n,n
Cc1ccc(NC(=O)NNC(=O)c2cc3ccccc3cc2O)cc1,n,n,x,x,n,10µM
O=[N+]([O-])c1oc2ccc3ccccc3c2c1CCO,n,x,u,10µM,x,x
Cn1c(CCNC(=O)C2CC23CCN(C(=O)C2=CCCC2)CC3)nc2ccccc21 (stereo not drawn),x,x,n,n,x,x
Cc1ccc(NC(=O)c2cc(C)n(-c3cccc(C)c3)c2C)cc1,u,n,n,n,n,16µM
Cc1ccc(NC2=C/C(=N/S(=O)(=O)c3cccs3)c3ccccc3C2=O)cc1,n,n,n,u,n,n
SMILES,AMA1 RON2 block,SARS PLP yeast,Vaccinia mCherry,Vaccinia Venus,AmpC inh detg,AmpC no deterg
Cc1nc([N+](=O)[O-])cn1CC(O)c1ccc2c(c1)OCO2 (stereo not drawn),x,x,n,n,x,x
COc1ccc(Nc2ncnc3nc[nH]c23)cc1OC,n,n,n,n,u,13µM
CN(CCC#N)c1ccc(/C=C/c2ccnc3ccccc23)cc1,x,x,n,n,x,x
COc1ccc2c(c1)c(=O)c(C(=O)c1ccc(F)cc1)cn2CC(=O)Nc1ccc(F)cc1,n,n,n,n,u,n
Nc1ncnc2c1ncn2C1O[C@H](CO)[C@@H](O)[C@@H]1O (stereo partly drawn),n,x,n,n,u,n
CCc1ccc(NC(=O)COC(=O)c2ccccc2OCC(=O)N(C)C)cc1,x,x,n,n,x,x
Cc1ccc(Nc2ncnc3nc[nH]c23)cc1,x,x,n,n,x,x
O=C1CC(C(=O)Nc2ccccc2)C2(CCCC2)O1 (stereo not drawn),n,n,x,x,u,n
CN(C)c1ccc(C=c2c3ccccc3n3c2cc(-c2ccccc2)[n+]3C)cc1,32µM,x,n,n,x,x
CN(C)c1ccc(C=c2c3cc([N+](=O)[O-])ccc3n3c2cc(-c2ccccc2)[n+]3C)cc1,8.9µM,x,n,n,x,x
N=c1n(CCO)c2ccccc2n1CCOc1ccc(Cl)cc1Cl,n,n,u,11µM,u,n
O=C1C(Nc2ccccc2)=C/C(=N/S(=O)(=O)c2cccs2)c2ccccc21,u,n,8.9µM,10µM,n,10µM
CCCn1cnc2c(Sc3c([N+](=O)[O-])ncn3C)nc(N)nc21,n,x,u,u,x,x
O=C(N/N=C(\c1ccccc1)c1cccnc1)c1cccc(F)c1,n,n,3.2µM,u,n,n
OC[C@H]1O[C@@H](n2cnc3cncnc32)[C@H](O)[C@@H]1O,x,x,13µM,u,x,x
Cc1nnc(N2CCC(C(=O)NCCc3ccccc3Cl)CC2)c2nn(-c3ccccc3)c(C)c12,x,x,28µM,u,n,x
Cc1ccc(S(=O)(=O)/N=C2\C=C(Nc3cccc(C(=O)O)c3)C(=O)c3ccccc32)cc1,n,n,u,n,n,n
Cc1cc(C(=O)NNC(=O)Nc2ccc(Cl)cc2)no1,n,n,n[7.34 µM],n[7.34 µM],n,n
Cc1nnc(N2CCC(C(=O)NCCc3ccccc3)CC2)c2nn(-c3ccc(Cl)cc3)c(C)c12,x,x,u,u,n,x
CCN1CCN(CCCNC(=O)c2ccc3c(c2)NC(=O)c2ccccc2S3)CC1,n,n,n,n,n,4µM
